Lassa entry inh: qHTS for Inhibitors of binding or entry into cells for Lassa Virus; Lassa virus pseudotype entry inhibition, cell reporter; Potency, µM (titrated, usually from 37.9 µM), hits mostly inhibitors; 300,000 tested, 1.2% active; AID 540256, 2011; calls by dose curve; tested in HEK293 cells; also: nearly all actives have a fitted effect of over 50% in size
HCV inh: qHTS Assay for Inhibitors of Hepatitis C Virus (HCV). Huh7.5.1 HCVcc-Cre infection, luciferase reporter, 44 h. Potency, µM (series often up to 41.8 µM), actives largely listed as inhibitors. 340,000 tested, 3.4% active. AID 651820, 2012; active = well fitted inhibition curve with a large enough effect; inconclusive = small, poorly fitted or top-dose-only effect, or another doubt; inactive = no such curve, though single readings can be large or run the other way
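Luciferase read-out (15 sec integration) after a 15 min room-temperature substrate step quantifies HCVcc-Cre infection. Cells, 1,000 per well, had compound added 4 h post-plating, then virus at ~0.5 moi, and were cultured 44 h.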
FMDV antiviral: High Throughput Screening for Foot and Mouth Disease Virus Antivirals; Potency, µM (doses to about 57.9 µM), usual class: inhibitors; AID 1159524, 2015; FMDV antiviral cell-based qHTS; 410,000 tested, 1.2% active; calls by dose curve; tested in HEK293T cells; also: read-out not given here; nearly all actives have a fitted effect of over 45% in size
Marburg entry inh: qHTS for inhibitors of binding or entry into cells for Marburg Virus | Marburg virus pseudotyped entry inhibition, cell reporter | Potency, µM (top dose mostly 37.8 µM), hits mostly inhibitors | 300,000 tested, 1.8% active | AID 540276, 2011; calls by dose curve; tested in HEK293 cells
HCMV antiviral: qHTS Assay for inhibitors of the human cytomegalovirus (HCMV); 410,000 tested, 4.5% active; activity change, negative = inhibition, % at 57.5 µM; HFF cells, HCMV-luciferase reporter, 72 h; hits give low values; in the data active = activity change below about -60%; inconclusive = no clear call, values can overlap the other calls; inactive = above about -39%
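Inhibition of viral replication was scored as loss of reporter luminescence in HFFs infected with HCMV-luciferase (MOI 1 PFU/cell) for 72 h; compounds tested at 2 doses, normalized to buffer and Salinomycin controls.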
Each line names hits and unclear results; the compound was inactive in the other large screens; ! = not confirmed by another sample. A selection: hits, their analogues and other compounds. The true share with any hit is near 7.9%.

O=C(CSc1nnc2scc(-c3ccccc3)n12)Nc1nsc(-c2ccccc2)n1	HCV inh 11µM!, FMDV antiviral 32µM, Marburg entry inh 21µM!, HCMV antiviral inconclusive
CS(=O)(=O)N1CCC(N2CCN(Cc3ccccc3)C(=O)C2=O)CC1	none (no result: HCV inh, Marburg entry inh)
COc1cccc(-c2nc3c(c(SCC(=O)N4CCOCC4)n2)Cc2c(CO)cnc(C)c2O3)c1	HCV inh 11µM (no result: Lassa entry inh, Marburg entry inh, HCMV antiviral)
O=P(CCCCCCCCCP(=O)(c1ccccc1)c1ccccc1)(c1ccccc1)c1ccccc1	Lassa entry inh inconclusive, HCV inh 14µM, FMDV antiviral inconclusive, Marburg entry inh inconclusive
Cc1ccc(-c2csc3nnc(SCC(=O)Nc4nsc(-c5ccccc5)n4)n23)cc1	HCV inh inconclusive, FMDV antiviral inconclusive, HCMV antiviral inconclusive
CC(=O)NCCNc1ncnc2ccc(-c3ccccc3C)cc12	none (no result: Lassa entry inh, HCV inh, Marburg entry inh, HCMV antiviral)
Cc1ccccc1C(=O)N1CCN(c2ccc(NC(=S)NC(=O)c3ccco3)cc2)CC1	FMDV antiviral 25µM, HCMV antiviral -87 (no result: Lassa entry inh, Marburg entry inh)
CCOC(=O)C1CCCN(C(=S)NC(=O)/C=C/c2ccc(F)cc2)C1 (stereo not drawn)	HCMV antiviral -82 (no result: Lassa entry inh, Marburg entry inh)
CC(=O)c1c(C)[nH]c(C(=O)CSc2nc3ccccc3c(=O)n2CCCN2CCOCC2)c1C	Marburg entry inh 21µM
O=C(NCCc1ccc(Cl)cc1)c1ccc2c(c1)N(Cc1ccccc1)C(=O)CS2	FMDV antiviral inconclusive, HCMV antiviral inconclusive (no result: HCV inh, Marburg entry inh)
COc1ccc2[nH]c(=O)cc(C(=O)O)c2c1	none
O=C(Nc1ccccc1)N1CCN(Cc2ccc(Cl)cc2)CC1	none (no result: Lassa entry inh, Marburg entry inh)
CSc1ncc(C(=O)NCc2ccc(C)cc2)c(-c2ccccc2)n1	none (no result: HCV inh, Marburg entry inh)
CCCCOc1ccc(CNC(=O)CCCN2C(=O)CSc3c2c(C)nn3-c2ccccc2)cc1	Lassa entry inh inconclusive, HCMV antiviral -70.4 (no result: HCV inh, Marburg entry inh)
Cc1nc(CC(=O)Nc2nc(-c3ccccc3)cs2)cs1	Lassa entry inh inconclusive, HCV inh inconclusive, HCMV antiviral -73
CSc1nc2c(c(=O)[nH]c(=O)n2C)n1Cc1ccccc1Cl	FMDV antiviral inconclusive (no result: Lassa entry inh, Marburg entry inh)
Cc1cc(C)cc(N(C(=O)CNS(=O)(=O)c2ccccc2)C(C(=O)NCc2ccccc2)c2ccc(C)o2)c1 (stereo not drawn)	Lassa entry inh 12µM, Marburg entry inh inconclusive
COc1ccc(N(C(=O)CNS(=O)(=O)c2ccccc2)C(C(=O)NCc2ccco2)C(C)C)cc1 (stereo not drawn)	none
CCc1cc(-c2[nH]ncc2-c2ccc3c(c2)OCO3)c(O)cc1O	Lassa entry inh inconclusive, HCV inh inconclusive, Marburg entry inh inconclusive, HCMV antiviral -99 (no result: FMDV antiviral)
COCCNC(=O)CSc1nc2cc3c(cc2c(=O)n1CCCC(=O)NCCc1ccc(OC)c(OC)c1)OCO3	Lassa entry inh inconclusive
Cc1cccc(N2CCN(C(=O)CC(NC(=O)c3ccccc3Cl)c3ccccc3)CC2)c1C (stereo not drawn)	Lassa entry inh inconclusive, Marburg entry inh 12µM, HCMV antiviral inconclusive
CCN(CC)C(=O)CN(c1cc2c(cc1OC)oc1ccccc12)S(=O)(=O)c1ccccc1	Lassa entry inh inconclusive, HCV inh 10µM, Marburg entry inh 10µM
Cc1cc(C)c(NC(=O)CSc2nc3ccccc3c(=O)n2CCCN2CCOCC2)c(C)c1	none (no result: Lassa entry inh, Marburg entry inh)
O=C(NC1CCCCCC1)c1cc2c(Cl)nc3ccccc3c2s1	none (no result: HCV inh)
COc1ccc(NC(=S)Nc2ccc(S(=O)(=O)N3CCCCC3)cc2)cc1	none (no result: Lassa entry inh, HCV inh, Marburg entry inh)
Cc1ccc(-c2noc(-c3nnn(CC(=O)Nc4cc(Cl)ccc4C)c3N)n2)cc1	none (no result: HCV inh, Marburg entry inh)
CCC(C)NC(=O)CSc1nc2ccccc2c(=O)n1CCCN1CCCCC1 (stereo not drawn)	none (no result: Lassa entry inh, Marburg entry inh)
COc1ccc(NC(=O)CSc2ncccc2C(=O)OC(C)C)cc1OC	Lassa entry inh inconclusive, HCV inh 7.9µM, FMDV antiviral inconclusive, Marburg entry inh inconclusive, HCMV antiviral -87
COc1ccc2[nH]c3c4c(ccc3c2c1)C(=O)C=CC4=O	HCV inh inconclusive, FMDV antiviral 14µM (no result: Lassa entry inh, Marburg entry inh)
CCc1ccc2c(c1)-c1ccccc1S(=O)(=O)N2CC(=O)N1CCCCC1	Marburg entry inh inconclusive (no result: HCV inh)
Cc1cc(S(=O)(=O)Nc2ccc(-c3ccc(N4CCCCCC4)nn3)cc2)c(C)cc1Cl	Lassa entry inh inconclusive (no result: HCV inh, Marburg entry inh)
COc1ccc(N(C(=O)C2COc3ccccc3O2)C(C(=O)NC2CCCCC2)c2ccccc2)cc1OC (stereo not drawn)	HCV inh inconclusive, Marburg entry inh inconclusive, HCMV antiviral -63
COc1ccc(NC(=S)Nc2cccc(S(=O)(=O)N3CCCCC3)c2)cc1	Marburg entry inh inconclusive, HCMV antiviral -64
COc1ccc(C2(O)CCN(C(=O)NC3CCCCC3)CC2)cc1	Marburg entry inh 3.7µM
COc1ccc(NS(=O)(=O)c2cc(OC)ccc2NC(=O)c2cc(C)oc2C)cc1	HCV inh 4.5µM, Marburg entry inh inconclusive
